# Laboratory results as given in PubChem BioAssay (EPA / NIEHS).
# Inconclusive results are not listed. Calls of active or inactive are those of the source. The calls were made as follows: active = hit-call score of the fitted dose curve at least 0.9, where 1 is the maximum; inconclusive = response in the unintended direction; inactive = score below 0.9.
# Biological target: Estrogen receptor (Homo sapiens) (UniProt P03372)
# Test: ATG_ERa_TRANS: Attagene TRANS-FACTORIAL HepG2 Assay for human Estrogen Receptor alpha (ERa) (AID 2282970)
# Details: HepG2 Attagene TRANS ERa GAL4 reporter, mRNA
# Method: ATG_TRANS is a cell-based, multiplexed-readout assay that uses HepG2, a human liver cell line, with measurements taken at 24 hours after chemical dosing in a 24-well plate.ATG_ERa_TRANS is one of 30 assay component(s) measured or calculated from the ATG_TRANS assay. It is designed to make measurements of mRNA induction, a form of inducible reporter, as detected with fluorescence intensity signals by Reverse transcription polymerase chain reaction (RT-PCR) and Capillary electrophoresis technology.Data from the assay component ATG_ERa_TRANS was analyzed into 1 assay endpoint. This assay endpoint, ATG_ERa_TRANS, was analyzed in the positive analysis fitting direction relative to DMSO as the negative control and baseline of activity. Using a type of inducible reporter, measures of mRNA for gain-of-signal activity can be used to understand the reporter gene at the transcription factor-level as they relate to the gene ESR1. Furthermore, this assay endpoint can be referred to as a primary readout, because this assay has produced multiple assay endpoints where this one serves a reporter gene function. To generalize the intended target to other relatable targets, this assay endpoint is annotated to the nuclear receptor intended target family, where the subfamily is steroidal.
# Human liver HepG2 cells are transiently transfected with multiple reporter transcription units (MRTUs) in 6-well plates using FuGene 6 reagent (Roche; 3 ml FuGene/1 mg DNA). The MRTU constructs are regulated by a cis-regulating element (promoter). […] A major difference between the CIS and TRANS system is that in CIS activities of endogenous TFs are measured, whereas the TRANS assay evaluates changes in activities of exogenous, chimeric NR-Gal4 proteins. […] At the end of 24 hour incubation, total RNA was isolated using TriZol reagent (Invitrogen). The isolated RNA is then reverse-transcribed using oligo(dT) primer and Mo-MLV reverse transcriptase (Invitrogen) with DNAse I (Ambion) treatment for 30 min. The one-tenth of the produced cDNA was amplified by PCR using Taq DNA polymerase (Invitrogen) and two reporter sequence-specific primers. The PCR products were fluorescently labeled by primer extension with 6-arboxyfluorescein (6-FAM) 5'-labeled reporter sequence-specific primer (2 min at 95 C, 20 s at 68 C and 10 min at 72 C) and these products were digested with 5U of HpaI (New England Biolabs) for 2h at 37 C. […] The raw capillary electrophoresis data was processed using Attagraph software (Attagene).
# Sequence of Estrogen receptor (Homo sapiens) (P03372 whole entry, looked up): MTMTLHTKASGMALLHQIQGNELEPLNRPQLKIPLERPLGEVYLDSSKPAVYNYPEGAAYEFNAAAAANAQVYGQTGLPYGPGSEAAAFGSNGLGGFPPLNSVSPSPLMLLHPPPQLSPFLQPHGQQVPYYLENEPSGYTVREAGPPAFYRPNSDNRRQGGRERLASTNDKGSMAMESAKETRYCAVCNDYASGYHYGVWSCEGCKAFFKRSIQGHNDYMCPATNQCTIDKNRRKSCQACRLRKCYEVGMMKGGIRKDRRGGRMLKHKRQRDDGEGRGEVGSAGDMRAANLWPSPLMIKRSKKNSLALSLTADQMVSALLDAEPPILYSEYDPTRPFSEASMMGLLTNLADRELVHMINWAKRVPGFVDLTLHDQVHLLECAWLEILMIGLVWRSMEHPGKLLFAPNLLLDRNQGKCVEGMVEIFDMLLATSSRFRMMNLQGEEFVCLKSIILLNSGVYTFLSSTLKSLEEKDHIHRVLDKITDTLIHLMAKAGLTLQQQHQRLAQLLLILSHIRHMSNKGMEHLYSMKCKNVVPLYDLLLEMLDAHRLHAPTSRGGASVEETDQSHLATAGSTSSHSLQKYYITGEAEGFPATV
Structure (SMILES),AC50,outcome
Nc1ccc(Cl)cc1C(=O)c1ccccc1,3.63 µM (active),–
Nc1cccc(Cl)c1,–,inactive
ClC(Cl)=C(Cl)C(Cl)=C(Cl)Cl,–,inactive
CC(C)c1cccc(C(C)C)c1O,–,inactive
O=P(O)(O)CN(CP(=O)(O)O)CP(=O)(O)O,–,inactive
CCC(=O)c1ccccc1,–,inactive
O=C1C(Cl)=C(Cl)C(=O)c2ccccc21,–,inactive
CN(C)P(=O)(N(C)C)N(C)C,–,inactive
C[C@H]1CCCC(=O)CCC/C=C/c2cc(O)cc(O)c2C(=O)O1,0.00409 µM (active),–
OCc1ccco1,–,inactive
CC(=O)c1cc(C(C)(C)C)cc2c1CCC2(C)C,–,inactive
N#CN=C(N)N,–,inactive
CCSC(C)CC1CC(=O)C(C(CC)=NOC/C=C/Cl)=C(O)C1 (stereo not given),–,inactive
COP(=S)(OC)Oc1ccc(S(=O)(=O)N(C)C)cc1,–,inactive
O=C/C=C/c1ccccc1,27.8 µM (active),–
CC(C)(OO)c1ccccc1,100 µM (active),–
C[C@H]1O[C@@H](O[C@H]2[C@@H](O)C[C@H](O[C@H]3[C@@H](O)C[C@H](O[C@H]4CC[C@@]5(C)[C@H](CC[C@@H]6[C@@H]5CC[C@]5(C)[C@@H](C7=CC(=O)OC7)CC[C@]65O)C4)O[C@@H]3C)O[C@@H]2C)C[C@H](O)[C@@H]1O,–,inactive
COP(=S)(OC)Oc1cc(Cl)c(Cl)cc1Cl,36.3 µM (active),–
c1cc[c]([Hg][c]2ccccc2)cc1,–,inactive
CCC(C)(C)c1ccc(O)c(C(C)(C)CC)c1,33.4 µM (active),–

Structure (SMILES),AC50,outcome
NC(=O)O,–,inactive
O=CC=O,–,inactive
O=[N+]([O-])c1ccc2c3c(cccc13)CC2,–,inactive
CNC,–,inactive
O=C(c1ccccc1)C(Cl)Cl,–,inactive
C=C(C)C(=O)[O][Sn]([CH2]CCC)([CH2]CCC)[CH2]CCC,–,inactive
CC(=[OH+])/C=C(/C)[O-].CC(=[OH+])/C=C(/C)[O-].CC(=[OH+])/C=C(/C)[O-].[Fe],–,inactive
CCCCP(CCCC)CCCC,–,inactive
NC(=S)Nc1ccccc1,64.2 µM (active),–
Nc1ccc(N=Nc2ccc(-c3ccc(N=Nc4c(S(=O)(=O)O)cc5cc(S(=O)(=O)O)c(N=Nc6ccccc6)c(O)c5c4N)cc3)cc2)c(N)c1,19.9 µM (active),–
COC[C@H](C)N(C(=O)CCl)c1c(C)csc1C,–,inactive
CC(Br)C(=O)O (stereo not given),–,inactive
N#CCc1ccc(Cl)cc1,–,inactive
ClCCBr,–,inactive
Clc1nc(Cl)nc(Cl)n1,–,inactive
CC(C)c1ccc(CO)cc1,60.1 µM (active),–
Clc1ccc(COC(Cn2ccnc2)c2ccc(Cl)cc2Cl)cc1 (stereo not given),–,inactive
COS(=O)(=O)c1ccc(C)cc1,–,inactive
CCN(CC)C(=O)Cl,15.9 µM (active),–
O=C(Nc1ccc2[nH]ccc2c1)c1cc2cc(F)ccc2n1Cc1cccc(F)c1,–,inactive
